RORgamma inh – blocks mouse ROR gamma transcriptional activity. P51450. Drosophila S2 Gal4-RORgamma UAS-luciferase reporter, 20 h. Potency, µM (series often up to 53.6 µM), for inactives: at the highest dose activity change, negative = inhibition, actives largely listed as inhibitors. 310,000 tested, 5.4% active. AID 2551; also: % is scaled to controls: 0 for no effect and ±100 for the full control effect; nearly all actives have a fitted effect of over 60% in size
Target sequence (P51450 whole entry, looked up, the tested form may be a part): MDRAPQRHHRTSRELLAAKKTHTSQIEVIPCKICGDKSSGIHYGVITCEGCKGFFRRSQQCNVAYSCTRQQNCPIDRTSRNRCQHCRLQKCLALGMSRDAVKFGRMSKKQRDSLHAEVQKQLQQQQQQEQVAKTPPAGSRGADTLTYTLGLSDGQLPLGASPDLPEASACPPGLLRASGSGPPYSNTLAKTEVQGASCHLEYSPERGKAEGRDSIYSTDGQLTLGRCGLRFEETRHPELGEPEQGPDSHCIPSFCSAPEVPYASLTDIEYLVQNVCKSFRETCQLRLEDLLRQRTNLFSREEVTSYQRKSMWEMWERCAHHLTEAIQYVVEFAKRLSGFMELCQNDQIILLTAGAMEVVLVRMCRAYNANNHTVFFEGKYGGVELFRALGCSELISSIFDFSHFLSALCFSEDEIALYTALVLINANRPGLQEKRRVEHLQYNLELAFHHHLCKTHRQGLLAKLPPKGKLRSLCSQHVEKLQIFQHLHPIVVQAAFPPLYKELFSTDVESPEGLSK
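Luciferase reporter read in Schneider cells carrying Gal4-RORγ (mouse) and UAS-Photinus luciferase; cells given compound 1 h before 700 uM copper sulfate induction, then incubated 20 h at ambient temperature.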
Gal4-VP16 FLuc – Gal4-VP16 reporter inhibition counter-screen. Potency, µM (highest dose often 53.6 µM), inactives show at the highest dose activity, negative = inhibition, most hits filed as inhibitors. AID 2546. Drosophila S2 Gal4-VP16 UAS-luciferase, luminescence, 20 h. 310,000 tested, 3.5% active;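 also: Gal4-VP16 expression switched on by copper sulfate through the metallothionein promoter; % is scaled to controls: 0 for no effect and ±100 for the full control effect; nearly all actives have a fitted effect of over 50% in size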
HepG2 tox – kills HepG2 cells in TGF-b inhibitor counter-screen. 410,000 tested, 0.76% active. HepG2 CAGA-GFP viability, ATP luminescence, 18 h. Potency, µM (doses to about 46.1 µM), inactives show at the highest dose activity change, negative = cytotoxicity, actives largely listed as cytotoxic. AID 588856
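HepG2 CAGA-GFP cells (1000/well, DMEM with 1% FBS) received compound, then TGF-beta at 500 pg/mL final, and were incubated 18 hours at 37 degrees C. Viability was read by CellTiter-Glo luminescence. Media-only wells were set as complete cell-killing and DMSO as no toxicity.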
TGFb inhibitor – TGF-b pathway inhibition. HepG2 CAGA-GFP TGF-b/SMAD3 reporter, GFP fluorescence, 18 h; TGF-beta stimulated, 500 pg/mL final. Potency, µM (doses to about 46.1 µM), for inactives: at the top dose activity, negative = inhibition, most hits filed as inhibitors. 410,000 tested, 1.2% active. AID 588855; also: % is scaled to controls: 0 for no effect and ±100 for the full control effect; nearly all actives have a fitted effect of over 65% in size
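GFP signal (ex488/em500-530) from TGF-beta-stimulated HEPG2 CAGA-GFP cells, 500 pg/mL final, 18 h at 37 degrees C in DMEM plus 1% FBS, normalized to unstimulated and DMSO-stimulated controls.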
ATXN2 expr inh – reduces ATXN2 reporter expression in HEK-293 cells; HEK-293 ATXN2-luciferase reporter, luminescence, 24 h; Potency, µM (top dose mostly 57 µM), for inactives: at the highest dose activity change, negative = inhibition, actives largely listed as inhibitors; 360,000 tested, 0.72% active; AID 1745845; also: % is scaled to controls: 0 for no effect and ±100 for the full control effect; nearly all actives have a fitted effect of over 55% in size
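qHTS (up to 57 uM final) was run with 24 h compound exposure of reporter cells at 37 °C. Each well was multiplexed: SteadyGlo luminescence measured ATXN2-luciferase expression after a fluorogenic Gly-Phe-AFC viability readout (25 uM final).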
ATXN viability – viability counter-screen for ATXN expression inhibitors; S2 cells (HEK-293 line with an ATXN2-luciferase reporter) viability, CellTiter-Fluor protease fluorescence, 24 h; Potency, µM (top dose mostly 56.7 µM), most hits filed as cytotoxic; 400,000 tested, 0.49% active; AID 651635; also: nearly all actives have a fitted effect of over 40% in size
* = called active by the depositor; i = inactive; ? = inconclusive; . = not tested or not shown; ! = not active in a repeat. The list is not random: actives were taken first. Their share in the collection is about 6.1%. Calls follow the shape of the dose curve; as a rule, active = well fitted curve in the direction sought with a large enough effect; inconclusive = small, poorly fitted or top-dose-only effect, or another doubt; inactive = no such curve, though single readings can be large; an effect the other way counts as inactive or inconclusive. Potency is read from the fitted curve at half-maximal effect.

SMILES	RORgamma inh	Gal4-VP16 FLuc	HepG2 tox	TGFb inhibitor	ATXN2 expr inh	ATXN viability
C#CCOCCOCCOCCNc1nc(N2CCOCC2)nc(N2CCN(C(=O)CCCCCCCCCCNC(=O)[C@@H](CCSC)n3cc(CCO)nn3)CC2)n1	.	.	-11.6%	-17.9%	-6.0%	i
COc1ccc(C(C(=O)NC2CCCC2)N(Cc2cccnc2)C(=O)Cc2cccs2)c(OC)c1 (configuration not stated)	10µM*	10.4%	0.7%	7.0%	-4.1%	i
OC(c1ccc2c(c1)CN(Cc1cccn1-c1cccnc1)CCO2)C1CCCCC1 (configuration not stated)	.	.	.	.	.	i
Cc1ccc(N=Nc2c(C)[nH]n(C(N)=S)c2=O)cc1	0.316µM*	0.891µM*	-1.4%	-14.8%	27.9%	i
Cc1ccc(C)c(N2CCN(S(=O)(=O)c3ccc4[nH]c5c(c4c3)CCCCC5)CC2)c1	.	.	-14.4%	-2.7%	-15.1%	i
CN(C)c1ccc(NC(=S)NC23CC4CC(CC(C4)C2)C3)cc1	2µM*	5.01µM*	-4.0%	19.4%	-21.3%	i
O=C(CCCn1c(=S)[nH]c2cc3c(cc2c1=O)OCO3)N1CCN(c2ncccn2)CC1	15.8µM*	-20.9%	7.8%	-8.4%	5.3%	i
COc1ccccc1Cn1c(SCC(=O)C(C)(C)C)nc2ccccc2c1=O	.	.	-17.4%	?	-1.7%	i
CCCCCCCC/C=C\CCCCCCCC(=O)NCCc1ccc(O)c(O)c1	?	17.8µM*!	-44.3%	?	15.8µM*	25.1µM*
COc1ccc(N2C(=O)CC(Sc3n[nH]c(-c4ccccc4)n3)C2=O)cc1 (configuration not stated)	11.2µM*	-82.7%	17.6%	-0.4%	-15.0%	?
CCOC(=O)c1ccc(NC(=O)c2nc[nH]c2C(=O)N2CCC(C)CC2)cc1	10µM*	?	-2.5%	?	3.5%	i
O=C(Cc1ccccc1)NCc1ccncc1	6.31µM*	?	0.2%	3.5%	8.9%	i
COc1ccccc1/C=C1\CCCC2=C1Nc1nnnn1C2c1ccccc1OC (configuration not stated)	?	14.1µM*	-35.1%	12.6µM*	-12.0%	i
CC1=CN2C(=N)/C(=C/c3ccc(Sc4ccc(Cl)cc4)o3)C(=O)N=C2S1	?	4.47µM*	-30.8%	-20.2%	7.0%	i
CCOC(=O)Cc1ccc(NC(=O)c2ccccc2Br)cc1	-5.4%	-9.2%	0.8%	-7.2%	.	i
CNC(=S)NCc1ccc(Cl)cc1	.	.	-8.3%	-13.8%	-7.1%	i
Cc1ccc(NC(=O)c2oc3ccc(S(=O)(=O)N(C)C4CCCCC4)cc3c2C)cc1Cl	.	.	3.6%	-9.2%	.	.
COCCCNC(=S)N/N=C/c1ccc(N(C)C)cc1	2.82µM*	7.08µM*	-2.2%	-4.4%	-0.6%	i
CC1CC(C)(C)NC(=S)N1CCCC(=O)NCCc1ccc(Cl)cc1 (configuration not stated)	12.6µM*	?	-25.6%	7.6%	3.4%	i
COc1ccc(-n2c(CNc3ccc(C)cc3)nnc2SCC(=O)Nc2nc(-c3ccccc3)cs2)cc1	14.9%	-8.2%	-22.3%	-1.7%	17.8µM*	22.4µM*
Cc1cc(C)nc(Nc2n[nH]c(COc3ccc(Cl)cc3)n2)n1	-22.1%	-10.8%	-8.0%	-6.1%	-17.6%	?
CS(=O)(=O)CCCCN=C=S	12.6µM*	-16.4%	.	.	.	.
Cc1cccc(NCC(=O)N/N=C/c2cccc(Br)c2)c1	-1.9%	-10.3%	-25.8%	-18.8%	?	?
O=P(O)(O)OC(Cn1cncn1)(Cn1cncn1)c1ccc(F)cc1F	.	.	.	.	.	i
Cc1cc2c(c(C)c1Br)C(c1ccc3c(c1)OCO3)CC(=O)O2 (configuration not stated)	?	-17.4%	-88.9%	20µM*	-7.4%	i
SMILES	RORgamma inh	Gal4-VP16 FLuc	HepG2 tox	TGFb inhibitor	ATXN2 expr inh	ATXN viability
Cc1nn(CC(=O)Nc2cc(F)ccc2F)c(=O)c2cccn12	.	.	0.9%	32.8%	.	.
CC1=NN(C(=O)c2ccncc2)C(=O)C1N=Nc1ccc2ccccc2c1 (configuration not stated)	.	.	-50.2%	?	0.4%	?
Cc1ccc(-c2ccc(C(=O)O)[nH]2)cc1	0.1%	-23.2%	1.6%	3.4%	54.4%	i
COCCN(C(=S)Nc1ccc(C)cc1C)C(C)c1ccco1 (configuration not stated)	14.1µM*	-96.2%	-14.8%	0.1%	15.9%	i
Cc1cc2c(cc1S(=O)(=O)N(C)CC(=O)Nc1cccc(C#N)c1)OCC(=O)N2	.	.	1.3%	1.0%	9.6%	i
COc1ccc(-c2c(C)c3ccc(O)c(CN4CCCCC4)c3oc2=O)cc1OC	.	.	-0.7%	-4.6%	1.4%	.
CN(C)c1ccc(C(CNC(=O)c2c(F)cccc2Cl)N2CCOCC2)cc1 (configuration not stated)	.	.	-12.6%	-20.5%	.	.
CC(Oc1cccc(Cl)c1)C(=O)Nc1ccncc1 (configuration not stated)	?	12.6µM*	-20.7%	-12.1%	.	i
COc1ccc(/C=N/Nc2nnc(C)n2N)cc1OC(C)=O	?	?	12.6µM*	10µM*	-2.7%	i
COc1ccc(-c2noc(-c3ccc(C)cc3Cl)n2)cc1OC	.	.	0.4%	-0.9%	15.7%	i
CCCCCCCCn1ccc(=N)cc1	?	7.08µM*	-31.5%	-24.1%	?	?
COc1ccc(OCC(O)COc2ccc(OC)cc2)cc1	36.3%	2.6%	-5.6%	10.7%	8.8%	i
CN(C)S(=O)(=O)c1ccc(SCC(=O)Nc2cccc(S(=O)(=O)N3CCCC3)c2)nc1	.	.	-35.3%	-13.0%	.	.
CCCCNC(=S)NNC(=O)c1csc(C)c1	-13.8%	-10.6%	-7.5%	-13.7%	12.9%	i
COc1cccc(-c2oc3ccc(C)cc3c(=O)c2O)c1	.	.	-30.3%	8.91µM*	?	i
Cc1cccc(-n2c(-c3csc(C)c3)n[nH]c2=S)c1	3.98µM*	8.91µM*	-16.9%	1.4%	-11.1%	i
Cc1nc2cc(NC(=O)c3ccc(Br)s3)ccc2s1	5.01µM*	?	-30.3%	-17.8%	24.8%	i
COc1ccccc1N1CCN(C(=O)CCCCCn2c(=S)[nH]c3cc4c(cc3c2=O)OCO4)CC1	.	.	-15.8%	-3.7%	.	i
COc1ccc(NC(=O)CSc2nc(-c3cccs3)cc(C(F)(F)F)n2)cc1Cl	.	.	2.8%	-4.5%	-13.5%	i
O=C(NC(c1ccc(-c2ccccc2)cc1)c1cnccn1)C1CCN(Cc2ccc3c(c2)OCO3)CC1 (configuration not stated)	.	.	-93.2%	?	?	31.6µM*
CCOC(=O)c1ccc(NC(=O)C2CCCN(c3ccc(Sc4ccc(C)cc4)nn3)C2)cc1 (configuration not stated)	.	.	0.6%	-8.6%	10.7%	i

Screening data deposited in PubChem BioAssay by National Center for Advancing Translational Sciences (NCATS).
